# Experimental data reported in PubChem BioAssay (EPA / NIEHS).
# Where “and” joins values, the source holds several entries; their conditions need not be identical. Equal entries are not always repeated. Results filed as inconclusive are left out. Some compounds were tested as several samples or in several runs, with calls that do not always agree. Calls of active or inactive are those of the source. How the source made its calls, unless noted: active means hit-call score of the fitted dose curve at least 0.9, where 1 is the maximum; inconclusive means response in the unintended direction; inactive means score below 0.9.
# Assays:
# [1] = target: rat Gamma-Aminobutyric Acid Type A Receptor, Non-Selective (GABAR-NonSelective), Gabra1 (gene 29705) (UniProt P62813); assay: NVS_LGIC_rGABAR_NonSelective: NovaScreen (NVS) Ligand-Gated Ion Channel Assay for rat Gamma-Aminobutyric Acid Type A Receptor, Non-Selective (GABAR-NonSelective) (AID 2283326)
# In short: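 Compounds were first screened in duplicate at 25 uM, with actives run as singleton concentration series (max 50 uM). Binding of a radioligand to rat whole-brain GABA-A preparation was measured by filtration and scintillation counting after 1 h, DMSO baseline.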
# [2] = target: Voltage-gated inwardly rectifying potassium channel KCNH2 (Homo sapiens) (UniProt Q12809); assay: NVS_IC_hKhERGCh: NovaScreen (NVS) Ion Channel Assay for human Potassium Channel ERG (KhERGCh) (AID 2283333)
# In short: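 Membranes from CHO cells expressing human ERG; displacement of radioligand measured by filtration and scintillation after 0.75 h. Single-concentration duplicate screen at 25 uM, then concentration-response for actives; DMSO baseline.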
# [3] = target: rat Glutamate, NMDA Agonist Site (GluNMDA), Grin1 (gene 24408) (UniProt P35439); assay: NVS_LGIC_rGluNMDA_Agonist: NovaScreen (NVS) Ligand-Gated Ion Channel Assay for rat Glutamate, NMDA Agonist Site (GluNMDA) (AID 2283327)
# In short: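 Radioligand displacement at the agonist site on rat forebrain membrane preparations, read by filter scintillation after 1 h. Chemicals were first run at 25 uM in duplicate; those passing threshold were titrated to a 50 uM maximum.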
# [4] = target: human Peripheral-type Benzodiazepine Receptor (PBR), TSPO (gene 706) (UniProt P30536); assay: NVS_MP_hPBR: NovaScreen (NVS) Membrane Protein Assay for human Peripheral-type Benzodiazepine Receptor (PBR) (AID 2283331);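 further: hits reduce radioligand binding relative to DMSO baseline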
# Chain of human Peripheral-type Benzodiazepine Receptor (PBR), TSPO (gene 706) (P30536 whole entry, looked up): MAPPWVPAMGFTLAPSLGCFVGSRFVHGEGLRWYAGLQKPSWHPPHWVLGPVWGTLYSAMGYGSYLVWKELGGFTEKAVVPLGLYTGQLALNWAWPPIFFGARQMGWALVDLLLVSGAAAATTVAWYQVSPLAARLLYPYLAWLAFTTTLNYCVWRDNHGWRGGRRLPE
# In short: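 Using human colon-derived membranes, this one-endpoint binding test reads radioligand loss by scintillation after 1 h. Screening started at 25 uM in duplicate, with positive and negative controls on every plate, and actives moved to dose series.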
# [5] = target: rat Peripheral-type Benzodiazepine Receptor (PBR), Tspo (gene 24230) (UniProt P16257); assay: NVS_MP_rPBR: NovaScreen (NVS) Membrane Protein Assay for rat Peripheral-type Benzodiazepine Receptor (PBR) (AID 2283335)
# Chain of rat Peripheral-type Benzodiazepine Receptor (PBR), Tspo (gene 24230) (P16257 whole entry, looked up): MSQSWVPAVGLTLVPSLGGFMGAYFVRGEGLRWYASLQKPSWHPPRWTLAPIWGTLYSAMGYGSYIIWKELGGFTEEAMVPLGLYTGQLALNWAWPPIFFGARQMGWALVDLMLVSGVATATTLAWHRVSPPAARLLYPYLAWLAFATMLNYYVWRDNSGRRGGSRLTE
# In short: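 Single-concentration duplicate screening at 25 uM preceded concentration-series retesting of actives. Binding of a specific radioligand to rat kidney membrane PBR was read by filtration radiodetection after 1 h, with plate-wise positive and negative controls.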
# [6] = target: Sodium channel protein type 1 subunit alpha (Rattus norvegicus) (UniProt P04774); assay: NVS_IC_rNaCh_site2: NovaScreen (NVS) Ion Channel Assay for rat Sodium Channel, Site 2 (NaCh) (AID 2283322);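 further: hit means loss of radioligand binding signal relative to DMSO so AC50 marks displacement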
# In short: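 Initial duplicate single-point testing at 25 uM, followed by concentration-response runs for actives. Binding of radioligand to rat forebrain membranes quantified after 1 h via filter-based radiodetection.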
# [7] = target: rat Thyrotropin Releasing Hormone Receptor (TRH), Trhr (gene 25570) (UniProt Q01717); assay: NVS_GPCR_rTRH: NovaScreen (NVS) G Protein-Coupled Receptor Assay for rat Thyrotropin Releasing Hormone Receptor (TRH) (AID 2283329);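 further: hit means lower bound tracer signal versus DMSO baseline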
# Chain of rat Thyrotropin Releasing Hormone Receptor (TRH), Trhr (gene 25570) (Q01717 whole entry, looked up): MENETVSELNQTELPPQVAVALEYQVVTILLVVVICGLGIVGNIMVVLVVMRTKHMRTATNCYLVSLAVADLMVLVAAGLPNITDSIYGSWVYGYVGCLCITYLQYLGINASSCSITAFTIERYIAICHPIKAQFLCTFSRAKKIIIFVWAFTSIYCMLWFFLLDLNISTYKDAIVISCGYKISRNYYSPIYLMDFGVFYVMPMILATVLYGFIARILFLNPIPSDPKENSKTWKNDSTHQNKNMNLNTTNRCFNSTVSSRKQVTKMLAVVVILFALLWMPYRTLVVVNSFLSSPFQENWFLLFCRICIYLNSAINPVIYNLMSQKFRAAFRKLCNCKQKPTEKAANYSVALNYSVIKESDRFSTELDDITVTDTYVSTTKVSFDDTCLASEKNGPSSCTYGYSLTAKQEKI
# In short: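 Rat forebrain membrane prep, radioligand displacement, filter scintillation readout at 4 h. Single conc 25 uM, duplicate; actives retested as concentration series. DMSO = negative control/baseline.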
# [8] = target: Small conductance calcium-activated potassium channel protein 1 (Rattus norvegicus) (UniProt P70606); assay: NVS_IC_rKCaCh: NovaScreen (NVS) Ion Channel Assay for rat Potassium Channel, Ca2+ Act., VI (KCaCh) (AID 2283336)
# Chain of Small conductance calcium-activated potassium channel protein 1 (Rattus norvegicus) (P70606 whole entry, looked up): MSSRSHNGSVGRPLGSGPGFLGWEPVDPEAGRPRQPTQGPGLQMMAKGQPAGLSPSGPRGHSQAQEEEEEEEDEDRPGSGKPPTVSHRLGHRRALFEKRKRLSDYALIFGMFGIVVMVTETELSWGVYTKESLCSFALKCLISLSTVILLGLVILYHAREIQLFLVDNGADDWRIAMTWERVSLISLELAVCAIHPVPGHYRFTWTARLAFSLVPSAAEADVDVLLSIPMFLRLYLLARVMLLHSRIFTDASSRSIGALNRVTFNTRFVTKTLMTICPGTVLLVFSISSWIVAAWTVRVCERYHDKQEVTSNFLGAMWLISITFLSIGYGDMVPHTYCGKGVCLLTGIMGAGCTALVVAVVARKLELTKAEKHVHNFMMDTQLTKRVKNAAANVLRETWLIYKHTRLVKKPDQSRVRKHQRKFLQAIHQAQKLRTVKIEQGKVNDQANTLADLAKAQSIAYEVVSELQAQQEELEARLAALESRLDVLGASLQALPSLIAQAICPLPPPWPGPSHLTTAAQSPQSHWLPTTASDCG
# In short: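 Filter-based scintillation counting of radioligand bound to rat forebrain membrane preparations, measured 1 h after compound addition. Primary screen used 25 uM in duplicate, with concentration-response follow-up; signal decrease relative to DMSO marks activity.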
# [9] = target: bovine Gamma-Aminobutyric Acid Type A Receptor BDZ, alpha 5 site (GABARa5), GABRA5 (gene 523515) (UniProt Q08E50); assay: NVS_LGIC_bGABARa5: NovaScreen (NVS) Ligand-Gated Ion Channel Assay for bovine Gamma-Aminobutyric Acid Type A Receptor BDZ, alpha 5 site (GABARa5) (AID 2283323)
# In short: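 Tested first in duplicate at a single 25 uM, with hits re-run in concentration series to a 50 uM maximum. Bovine hippocampal membranes; specific radioligand displacement measured by filter scintillation counting 1 hr post-dose.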
# [10] = target: rat Glutamate, AMPA Site (AMPA), Gria1 (gene 50592) (UniProt P19490); assay: NVS_LGIC_rAMPA: NovaScreen (NVS) Ligand-Gated Ion Channel Assay for rat Glutamate, AMPA Site (AMPA) (AID 2283324)
# Chain of rat Glutamate, AMPA Site (AMPA), Gria1 (gene 50592) (P19490 whole entry, looked up): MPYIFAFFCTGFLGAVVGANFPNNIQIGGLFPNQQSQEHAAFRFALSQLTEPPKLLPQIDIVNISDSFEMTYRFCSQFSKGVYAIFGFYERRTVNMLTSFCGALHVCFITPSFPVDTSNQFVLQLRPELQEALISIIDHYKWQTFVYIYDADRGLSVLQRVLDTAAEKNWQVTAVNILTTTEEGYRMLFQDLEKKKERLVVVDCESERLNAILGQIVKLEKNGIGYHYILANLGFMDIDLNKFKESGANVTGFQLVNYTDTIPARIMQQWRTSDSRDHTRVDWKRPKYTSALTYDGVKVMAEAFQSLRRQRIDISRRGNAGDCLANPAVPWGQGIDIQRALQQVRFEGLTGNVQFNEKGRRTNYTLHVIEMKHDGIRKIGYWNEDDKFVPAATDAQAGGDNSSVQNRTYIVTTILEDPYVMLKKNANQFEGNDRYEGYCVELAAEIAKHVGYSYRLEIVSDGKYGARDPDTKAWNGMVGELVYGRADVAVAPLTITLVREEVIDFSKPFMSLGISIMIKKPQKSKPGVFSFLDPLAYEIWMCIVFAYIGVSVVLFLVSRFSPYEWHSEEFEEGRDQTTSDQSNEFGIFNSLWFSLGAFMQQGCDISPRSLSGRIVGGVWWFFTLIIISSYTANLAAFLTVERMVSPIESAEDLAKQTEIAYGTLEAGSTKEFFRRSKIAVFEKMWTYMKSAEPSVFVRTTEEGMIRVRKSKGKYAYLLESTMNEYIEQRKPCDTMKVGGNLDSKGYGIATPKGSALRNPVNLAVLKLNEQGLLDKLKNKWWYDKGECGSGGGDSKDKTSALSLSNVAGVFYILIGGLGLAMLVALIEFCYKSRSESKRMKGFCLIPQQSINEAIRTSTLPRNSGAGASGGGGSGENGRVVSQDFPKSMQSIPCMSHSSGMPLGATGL
# In short: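 Screening at 25 uM in duplicate preceded concentration series reaching 50 uM for qualifying compounds. Radioligand displacement on rat forebrain membranes, 1 h, filter-based scintillation readout; reduced binding relative to DMSO.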
# [11] = target: human Serotonin, 5-Hydroxytryptamine Receptor 3 (5HT3), HTR3A (gene 3359) (UniProt P46098); assay: NVS_LGIC_h5HT3: NovaScreen (NVS) Ligand-Gated Ion Channel Assay for human Serotonin, 5-Hydroxytryptamine Receptor 3 (5HT3) (AID 2283325)
# Chain of human Serotonin, 5-Hydroxytryptamine Receptor 3 (5HT3), HTR3A (gene 3359) (P46098 whole entry, looked up): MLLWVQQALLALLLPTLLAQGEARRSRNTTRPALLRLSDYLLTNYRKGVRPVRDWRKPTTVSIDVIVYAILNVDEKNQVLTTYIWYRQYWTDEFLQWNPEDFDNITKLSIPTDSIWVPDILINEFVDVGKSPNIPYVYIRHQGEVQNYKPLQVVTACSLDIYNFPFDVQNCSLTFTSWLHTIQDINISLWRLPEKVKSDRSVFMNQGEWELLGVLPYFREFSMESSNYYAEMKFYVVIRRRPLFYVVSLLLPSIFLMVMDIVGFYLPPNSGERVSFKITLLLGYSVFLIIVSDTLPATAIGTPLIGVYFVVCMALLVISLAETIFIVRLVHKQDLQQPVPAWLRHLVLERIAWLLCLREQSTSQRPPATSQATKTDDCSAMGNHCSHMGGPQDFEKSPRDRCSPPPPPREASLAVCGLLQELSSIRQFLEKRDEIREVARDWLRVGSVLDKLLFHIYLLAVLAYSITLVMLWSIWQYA
# In short: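 Initially tested at 25 uM in duplicate, then up to 50 uM in concentration-response for actives, compounds competed with a radioligand for HEK293-derived human 5-HT3 receptor. Bound counts were measured by filtration and scintillation at 1 h; loss of signal versus DMSO.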
# [12] = target: rat Oxytocin Receptor (OXT), Oxtr (gene 25342) (UniProt P70536); assay: NVS_GPCR_rOXT: NovaScreen (NVS) G Protein-Coupled Receptor Assay for rat Oxytocin Receptor (OXT) (AID 2283330)
# Chain of rat Oxytocin Receptor (OXT), Oxtr (gene 25342) (P70536 whole entry, looked up): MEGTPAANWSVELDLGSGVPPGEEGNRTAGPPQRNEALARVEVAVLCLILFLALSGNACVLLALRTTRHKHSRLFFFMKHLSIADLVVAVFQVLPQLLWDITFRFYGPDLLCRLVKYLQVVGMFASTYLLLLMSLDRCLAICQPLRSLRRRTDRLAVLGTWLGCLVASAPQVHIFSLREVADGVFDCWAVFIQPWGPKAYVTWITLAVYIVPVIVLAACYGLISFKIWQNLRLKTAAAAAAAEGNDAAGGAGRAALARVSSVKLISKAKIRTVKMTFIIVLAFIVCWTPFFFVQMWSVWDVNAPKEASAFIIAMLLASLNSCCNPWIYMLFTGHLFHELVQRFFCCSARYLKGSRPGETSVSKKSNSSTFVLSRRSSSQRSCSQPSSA
# In short: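 Binding to rat uterine membrane receptor was followed by scintillation counting of filter-trapped radioligand after 1 h. A 25 uM duplicate single-point screen preceded concentration series with a top of 50 uM. Signal loss was analysed relative to DMSO.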
# [13] = NVS_IC_rCaBTZCHL: NovaScreen (NVS) Ion Channel Assay for Calcium Channel, Type L, Benzothiazepine Site (CaBTZCHL) (AID 2283337)
# In short: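 Rat cortical membrane preparation, cell-free. Radioligand displaced by test chemical; 1.5 h incubation; filtration, scintillation count. DMSO = negative control/baseline. Primary: duplicate, 25 uM; secondary: concentration series.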
# [14] = target: bovine Gamma-Aminobutyric Acid Type A Receptor Agonist (GABAR Agonist), GABRA1 (gene 780973) (UniProt P08219); assay: NVS_LGIC_bGABAR_Agonist: NovaScreen (NVS) Ligand-Gated Ion Channel Assay for bovine Gamma-Aminobutyric Acid Type A Receptor Agonist (GABAR Agonist) (AID 2283338)
# In short: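 Radioligand binding to bovine cerebellar membranes in agonist format, read by filter-based scintillation counting after 1 h. Primary screen in duplicate at 25 uM, with actives followed in concentration series. Gain of signal versus DMSO.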
# [15] = target: human Constitutive Androstane Receptor (CAR), NR1I3 (gene 9970) (UniProt Q14994); assay: NVS_NR_hCAR_Agonist: NovaScreen (NVS) Nuclear Receptor Binding Assay for human Constitutive Androstane Receptor Agonism (CAR) (AID 2283328)
# In short: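 Actives from a 25 uM duplicate screen were retested in singleton concentration series to 50 uM max. Biochemical TR-FRET assay on extracted CAR protein measured 1 h post-dose, with signal increase over DMSO control.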
# [16] = target: rat Glutamate, MK-801 Agonist Site (GluNMDA_MK801), Grin1 (gene 24408) (UniProt P35439); assay: NVS_LGIC_rGluNMDA_MK801_Agonist: NovaScreen (NVS) Ligand-Gated Ion Channel Assay for rat Glutamate, MK-801 Agonist Site (GluNMDA_MK801) (AID 2283340)
# In short: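 Rat forebrain membrane preparation; MK-801-site radioligand binding read by filtration and scintillation after 1.5 h. Single-point 25 uM duplicate screen, followed by singleton concentration series to 50 uM max; DMSO baseline.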
# [17] = target: rat Glycine Receptor, Strychnine-sensitive (GlyRStrySens), Glra1 (gene 25674) (UniProt P07727); assay: NVS_LGIC_rGlyRStrySens: NovaScreen (NVS) Ligand-Gated Ion Channel Assay for rat Glycine Receptor, Strychnine-sensitive (GlyRStrySens) (AID 2283341)
# Chain of rat Glycine Receptor, Strychnine-sensitive (GlyRStrySens), Glra1 (gene 25674) (P07727 whole entry, looked up): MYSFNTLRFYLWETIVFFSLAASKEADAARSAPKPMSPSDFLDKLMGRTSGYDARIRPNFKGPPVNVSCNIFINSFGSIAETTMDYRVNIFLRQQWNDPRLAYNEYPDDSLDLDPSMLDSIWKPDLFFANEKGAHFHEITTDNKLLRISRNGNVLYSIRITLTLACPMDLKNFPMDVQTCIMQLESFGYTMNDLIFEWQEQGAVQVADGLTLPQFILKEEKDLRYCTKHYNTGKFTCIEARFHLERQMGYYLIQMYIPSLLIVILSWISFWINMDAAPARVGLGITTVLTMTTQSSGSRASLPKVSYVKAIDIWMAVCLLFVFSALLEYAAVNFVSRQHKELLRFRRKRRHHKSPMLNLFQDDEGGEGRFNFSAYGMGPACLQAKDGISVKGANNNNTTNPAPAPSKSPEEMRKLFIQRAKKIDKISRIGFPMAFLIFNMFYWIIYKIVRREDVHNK
# In short: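 Radioligand displacement on rat spinal cord membranes, 1 hr, filter scintillation read-out. Single-concentration duplicate screen at 25 uM; chemicals meeting threshold (e.g., 30% inhibition) rerun in concentration-response up to 50 uM. Loss of binding fitted versus DMSO.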
# [18] = target: rat Gamma-Aminobutyric Acid Type A Receptor BDZ, alpha 6 site (GABARa6), Gabra6 (gene 29708) (UniProt P30191); assay: NVS_LGIC_rGABARa6: NovaScreen (NVS) Ligand-Gated Ion Channel Assay for rat Gamma-Aminobutyric Acid Type A Receptor BDZ, alpha 6 site (GABARa6) (AID 2283339)
# Chain of rat Gamma-Aminobutyric Acid Type A Receptor BDZ, alpha 6 site (GABARa6), Gabra6 (gene 29708) (P30191 whole entry, looked up): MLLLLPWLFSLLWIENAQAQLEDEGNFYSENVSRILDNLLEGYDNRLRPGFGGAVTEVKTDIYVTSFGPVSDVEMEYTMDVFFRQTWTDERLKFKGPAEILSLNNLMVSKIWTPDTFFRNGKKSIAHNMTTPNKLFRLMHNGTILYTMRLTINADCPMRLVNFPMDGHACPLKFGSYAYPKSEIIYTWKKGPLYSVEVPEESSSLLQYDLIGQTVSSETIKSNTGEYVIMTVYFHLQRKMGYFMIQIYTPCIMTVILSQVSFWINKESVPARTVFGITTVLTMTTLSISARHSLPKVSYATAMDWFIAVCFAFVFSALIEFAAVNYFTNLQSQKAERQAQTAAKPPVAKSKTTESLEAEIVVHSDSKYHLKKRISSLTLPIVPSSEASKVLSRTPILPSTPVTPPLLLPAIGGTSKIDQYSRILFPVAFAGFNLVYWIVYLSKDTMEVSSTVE
# In short: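 Actives from a 25 uM duplicate screen were retested in concentration series (max 50 uM). Specific radioligand displacement from rat cerebellar membranes was counted by filter-based scintillation at 1 h; DMSO served as baseline.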
# [19] = target: human Androgen Receptor (AR), AR (gene 367) (UniProt P10275); assay: NVS_NR_hAR: NovaScreen (NVS) Nuclear Receptor Binding Assay for human Androgen Receptor (AR) (AID 2283332)
# Chain of human Androgen Receptor (AR), AR (gene 367) (P10275 whole entry, looked up): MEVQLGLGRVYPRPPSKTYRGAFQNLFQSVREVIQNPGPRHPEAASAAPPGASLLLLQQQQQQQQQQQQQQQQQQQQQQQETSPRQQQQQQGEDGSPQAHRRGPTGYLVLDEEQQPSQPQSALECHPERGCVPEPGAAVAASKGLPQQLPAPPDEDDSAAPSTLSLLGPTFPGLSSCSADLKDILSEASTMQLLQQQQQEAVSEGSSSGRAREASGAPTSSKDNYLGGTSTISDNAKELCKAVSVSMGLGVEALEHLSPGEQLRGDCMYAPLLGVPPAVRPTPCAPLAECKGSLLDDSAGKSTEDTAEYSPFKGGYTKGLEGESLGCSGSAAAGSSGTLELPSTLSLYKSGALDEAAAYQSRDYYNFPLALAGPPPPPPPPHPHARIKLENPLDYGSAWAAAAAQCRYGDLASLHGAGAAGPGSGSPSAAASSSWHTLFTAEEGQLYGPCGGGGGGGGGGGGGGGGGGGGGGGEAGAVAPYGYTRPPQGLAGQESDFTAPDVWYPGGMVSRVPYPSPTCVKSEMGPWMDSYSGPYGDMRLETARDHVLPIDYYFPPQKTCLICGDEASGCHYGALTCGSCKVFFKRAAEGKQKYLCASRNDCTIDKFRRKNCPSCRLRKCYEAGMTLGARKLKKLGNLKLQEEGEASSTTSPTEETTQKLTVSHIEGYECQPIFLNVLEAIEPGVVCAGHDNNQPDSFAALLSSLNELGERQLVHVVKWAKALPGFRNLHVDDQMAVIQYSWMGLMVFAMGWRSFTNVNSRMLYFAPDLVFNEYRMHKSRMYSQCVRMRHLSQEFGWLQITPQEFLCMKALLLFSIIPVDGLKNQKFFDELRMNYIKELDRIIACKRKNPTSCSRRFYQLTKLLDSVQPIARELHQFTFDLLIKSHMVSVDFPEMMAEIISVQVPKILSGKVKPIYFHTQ
# In short: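 Actives from a duplicate 25 uM single-point screen went on to concentration series. Read-out after 20 h was scintillation counting of displaced radioligand in LnCAP extract, with DMSO as baseline.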
# [20] = target: Glutamate receptor ionotropic, kainate 1 (Rattus norvegicus) (UniProt P22756); assay: NVS_IC_rKAR: NovaScreen (NVS) Ion Channel Assay for rat Kainic Acid Receptors (KAR) (AID 2283334; active means hit-call score of the fitted dose curve at least 0.9, where 1 is the maximum; inactive means score below 0.9)
# In short: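 Rat forebrain membrane preparation incubated 1 h with radioligand and test chemical; bound signal read by filtration and scintillation. Single-concentration screen at 25 uM, then concentration series to 50 uM maximum.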
structure (smiles),measurement,setting,value
CCCCCCOC(=O)c1ccccc1C(=O)OCCCCCC,outcome,[1],inactive
same,outcome,[2],inactive
CCSC(=O)N(CC)C1CCCCC1,outcome,[3],inactive
same,outcome,[4],inactive
same,outcome,[5],inactive
C[C@]12CCC(=O)C=C1CC[C@@H]1[C@@H]2CC[C@@]2(C)[C@H]1CC[C@]2(C)O,AC50,[6],3.26 µM (active)
same,outcome,[7],inactive
CC(C)(c1ccccc1)c1ccc(O)cc1,AC50,[6],31.4 µM (active)
same,outcome,[4],inactive
same,outcome,[5],inactive
same,outcome,[8],inactive
CCC(C)(CC)c1cc(NC(=O)c2c(OC)cccc2OC)on1,outcome,[9],inactive
same,outcome,[4],inactive
same,outcome,[5],inactive
Cc1cccc(C)c1N,outcome,[10],inactive
CCC(C)(c1ccc(O)cc1)c1ccc(O)cc1,AC50,[6],13.7 µM (active)
same,AC50,[3],16.4 µM (active)
same,AC50,[4],9.64 µM (active) and 2.96 µM (active) and 14.1 µM (active)
same,AC50,[5],6.5 µM (active)
same,outcome,[5],inactive
CCCCCCCCCC[N+](C)(C)CCCCCCCCCC,AC50,[6],1.03 µM (active)
same,outcome,[11],inactive
same,AC50,[12],18.6 µM (active)
same,AC50,[4],21.5 µM (active)
same,AC50,[13],4.34 µM (active)
same,outcome,[14],inactive
Clc1ccc(Cl)cc1,outcome,[11],inactive
same,outcome,[12],inactive
C[C@]12CCC(=O)C=C1CC[C@@H]1[C@@H]2CC[C@]2(C)C(=O)CC[C@@H]12,AC50,[6],25 µM (active)
CCNc1nc(NC(C)C)nc(SC)n1,outcome,[7],inactive
CC(c1ccc(O)cc1)(c1ccc(O)cc1)c1ccc(O)cc1,outcome,[10],inactive
same,outcome,[3],inactive
O=C(O)C(F)(F)C(F)(F)C(F)(F)C(F)(F)C(F)(F)F,outcome,[11],inactive
same,outcome,[15],inactive
COc1ccc(O)c(C(C)(C)C)c1,AC50,[6],38.2 µM (active)
same,outcome,[8],inactive
CC1=C2C[C@H]3[C@@H](CC=C4C[C@@H](O)CC[C@@]43C)[C@@H]2CC[C@]12O[C@@H]1C[C@H](C)CN[C@H]1[C@H]2C,AC50,[6],0.171 µM (active)
same,outcome,[13],inactive
Oc1ccc(C(c2ccc(O)cc2)(C(F)(F)F)C(F)(F)F)cc1,AC50,[6],5.87 µM (active)
same,AC50,[3],19.5 µM (active)
same,AC50,[12],13.6 µM (active)
same,AC50,[5],6.31 µM (active)
same,outcome,[5],inactive
same,AC50,[16],19.8 µM (active)
same,outcome,[17],inactive
CCCCCCCCCc1ccc(O)cc1,outcome,[11],inactive
same,outcome,[7],inactive
Cc1cc2c3c(c1)C(c1ccccc1)=N[C@@H](NC(=O)c1ccncc1)C(=O)N3CC2,AC50,[9],1.43 µM (active)
same,AC50,[5],9.63 µM (active)
same,outcome,[18],inactive
Clc1ccc(C(c2ccccc2Cl)C(Cl)(Cl)Cl)cc1 (stereo not given),outcome,[10],inactive
O=C(N[C@H]1CN2CCC1CC2)c1cc2ccoc2cn1,AC50,[6],11.7 µM (active)
same,AC50,[11],1.35 µM (active)
OCC(O)CO,outcome,[7],inactive
Sc1ccccc1,outcome,[7],inactive
O=C(NC(=O)c1cc(F)c(F)cc1Cl)Nc1cc(F)ccc1N1CCC(C(=O)O)CC1,outcome,[12],inactive
same,outcome,[8],inactive
same,outcome,[17],inactive
CCOC(=O)C(O)(c1ccc(Cl)cc1)c1ccc(Cl)cc1,AC50,[19],6.91 µM (active)
CCC(=O)O[C@H]1CC[C@H]2[C@@H]3CCC4=CC(=O)CC[C@]4(C)[C@H]3CC[C@]12C,AC50,[19],26.8 nM (active) and 48 nM (active)
Oc1ccc(Cl)cc1Cl,outcome,[2],inactive
COS(=O)(=O)OC,outcome,[20],inactive
c1ccc(-c2ccccc2)cc1,outcome,[8],inactive
O=S(=O)(O)C(F)(F)C(F)(F)C(F)(F)C(F)(F)C(F)(F)C(F)(F)F,outcome,[18],inactive
O=NN(c1ccccc1)c1ccccc1,outcome,[16],inactive
